Data: PubChem BioAssay AID463173 (ICCB-Longwood Screening Facility, Harvard Medical School, 2010)
The campaign covered roughly 52,000 compounds. About 4,300 (8.3%) were called active. What follows is part of a selection rich in actives, with near analogues and random picks from the rest. Unmarked numbers belong to inactive results. Cut-off read from the data, not from the text of the source: active = survival mostly below about 52% (no sharp cut-off); inactive = mostly above about 56%.

system: DeltatarO mutant; experiment: S. aureus survival, RN4220 and DeltatarO strains – OD600, teichoic acid synthesis inhibitors, primary screen (AID 463173); settings: S. aureus RN4220 wild type/DeltatarO growth, OD600, 18 h, hits give low values, screened at 18.75 µg/mL (by protocol)

Compound	survival
CCn1c(C(=O)N2CCC(C(=O)N3CCN(c4ccc(OC)cc4)CC3)CC2)cc2sccc21	49% (active)
CCCCOc1ccc(CN2C(=O)C(=O)c3cc(C)ccc32)cc1OC	122%
Cc1ccc(Cl)cc1Nc1nn2c(=O)c3ccc(C(=O)NC4CCC(C)CC4)cc3nc2s1 (stereo not given)	100%
Cc1nc2nc(SCC(=O)NCc3ccccc3Cl)nn2c(C)c1Cc1ccccc1	64%
COc1cc(CNCCSc2nnnn2C)ccc1OCc1ccccc1	73%
Cc1cc(C)cc(Nc2cc(C(=O)NC3CCCCC3)c3ccccc3n2)c1	116%
COC(=O)c1cc2sc(Cl)cc2n1CC(=O)Nc1cc(OC)cc(OC)c1	84%
Cc1nc2c(C(=O)NCCc3ccccc3)c[nH]n2c(=O)c1Cc1ccccc1F	-13% (active)
Cc1nn(Cc2ccc(Cl)cc2)c(C)c1NC(=O)c1noc2c1CCc1ccccc1-2	31% (active)
Cc1cccc(NC(=O)Nc2ccc(Br)cc2)n1	126%
Cc1ccc(NS(=O)(=O)c2ccc3c(c2)CCCN3C(=O)C2CCC2)cc1Cl	107%
CN(C)c1ccc(NC(=O)CSC2=Nc3ccccc3C3=NC(CCC(=O)NCc4cccs4)C(=O)N23)cc1 (stereo not given)	75%
COc1cc(Cl)c(NC(=O)CCS(=O)(=O)c2ccc3c(c2)NC(=O)CO3)c(OC)c1	90%
Cc1cc2[nH]c(=O)c(=O)[nH]c2cc1S(=O)(=O)Nc1ccc(OC(F)(F)F)cc1	67%
COc1cccc(CNC(=O)C2CCCN(S(=O)(=O)c3cn(C)cn3)C2)c1 (stereo not given)	75%
Cc1ccc(-n2ncc(C(=O)NCc3ccccn3)c2C2CCN(C(=O)OC(C)(C)C)CC2)c(C)c1	63%
CCc1ccc(NC(=O)[C@H](Cc2ccccc2)N2Cc3ccccc3C2=O)cc1	88%
CCN1CCN(C(=O)c2ccc3c(c2)N(Cc2ccccc2)C(=O)c2ccccc2S3(=O)=O)CC1	129%
COc1ccc(C(=O)NCCc2sc(-c3ccc(Cl)cc3)nc2C)c(OC)c1	123%
Cc1ccc(-n2c(=O)c3c4c(sc3n(CC(=O)c3ccc(Cl)cc3)c2=O)CCC4)cc1C	168%
CCn1cc(C(=O)OCC(=O)Nc2ccc(C)c(Cl)c2)c(=O)c2ccc(C)nc21	63% (active)
COc1cccc(N2CC(NC(=O)c3cccs3)CC2=O)c1 (stereo not given)	74%
CCc1cccc(NC(=O)Nc2ccc3c(c2)N(C)C(=O)c2ccccc2S3)c1	26% (active)

Compound	survival
CC1CCN(S(=O)(=O)c2cccc(C(=O)N(C)C3(C)CCS(=O)(=O)C3)c2)CC1 (stereo not given)	75%
CCc1ccc(NC(=O)CN2CCN(Cc3ccccc3)S2(=O)=O)cc1	68%
Nc1c(C(=O)Nc2cccc(F)c2)sc2nc(-c3cccs3)ccc12	69%
Cc1ccc(-n2nnnc2CNC(=O)c2ccccc2)cc1C	144%
O=C1OCCC1Sc1nc2ccccc2n1Cc1ccccc1 (stereo not given)	73% (active)
COc1ccc(OCc2nnc(SCC(=O)NCc3ccco3)o2)cc1	85%
CCC(=O)N1CCc2cc(S(=O)(=O)CCC(=O)Nc3ccc(OC(F)(F)F)cc3)ccc21	83%
COc1ccc(C2Nc3ccccc3-c3nnc(SC)nc3O2)cc1C (stereo not given)	67%
COc1ccc(-c2c(C)nn3c(C(F)(F)F)cc(-c4ccccc4)nc23)cc1	62%
Cc1ccc(OCC(=O)Nc2nnc(S(=O)(=O)N3c4ccccc4CC3C)s2)cc1 (stereo not given)	34% (active)
CC(C)Cn1c(=O)c2ccccc2n2c(CCC(=O)N3CCN(c4ccccc4F)CC3)nnc12	92%
COc1ccc(C2CC(=O)c3cc(-c4nc(-c5ccc(C)cc5)cs4)c(=O)[nH]c3C2)cc1 (stereo not given)	76%
CC(C)(C)n1cnc2cc(NS(=O)(=O)c3ccccc3)ccc21	86%
Cc1ccc2c(c1)c(=O)c1ccccc1n2CCCC(=O)Nc1cc(Cl)ccc1C	113%
CCN(CC)C(=O)CSc1nc2ccccc2c(=O)n1Cc1ccco1	77%
Cc1cccc(Cn2c(COc3ccc(Cl)cc3)nc3ccccc32)c1	59%
Cc1ccc(CCNC(=O)c2ccc3c(c2)N(Cc2ccc(F)cc2)CCS3)cc1	71%
Cc1cc(=O)[nH]c2nnc(SCCC(C)C)n12	73%
Cc1ccc(C2=Nc3ccccc3N(CC(=O)NCc3ccc(F)cc3)C(=O)C2)cc1C	90%
CCc1ccc(CNC(=O)CN2C(=O)C3CCCCN3c3ccc(C(=O)N4CCCC4)cc32)cc1 (stereo not given)	75%
CCOc1ccc(-c2csc(-c3nc(-c4ccc(Br)s4)cs3)n2)cc1	83%
CC(C)C(c1nnnn1Cc1ccccc1)N1CCN(c2ccccc2)CC1 (stereo not given)	87%
